Most compounds without a hit are left out; they make up all but 3.6% or so of the library.
FAS TE block: inhibitors of human fatty acid synthase thioesterase domain; recombinant FAS-TE, OMFH fluorogenic substrate, fluorescence endpoint; P49327; actives 0.67% (n = 360,000); inhibition, % at 15 µM;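 active = compounds whose normalised, plate-corrected inhibition of enzyme fluorescence in the single-dose primary screen is 50% or more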;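 also: 0% = DMSO with enzyme and 100% = substrate without enzyme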
Myeloid diff MLP: myeloid differentiation induction; actives 1% (n = 360,000); calls only at 10 µM; AID 624256; ER-HoxA9 myeloid progenitors, lysozyme-GFP differentiation, flow cytometry;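 active = normalized GFP-positive differentiation at or above the plate's own cutoff, the solvent-only control mean plus 3 SD; inconclusive = no clear call, values can overlap the other calls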;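 also: cells exposed to compound for four days before flow analysis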
CendR NRP1 mod: modulators of CendR peptide binding to human neuropilin-1; O14786; actives 0.85% (n = 360,000); inhibition, % at 25 µM; AID 602438; FAM-RPARPAR peptide binding to NRP-1, fluorescence polarization;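 active = inhibition or corrected inhibition above about 18%, plus a signal ratio from 0.5 to 1.5, limit read from the data, passing the limit was not always enough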
Target sequence (O14786 whole entry, looked up): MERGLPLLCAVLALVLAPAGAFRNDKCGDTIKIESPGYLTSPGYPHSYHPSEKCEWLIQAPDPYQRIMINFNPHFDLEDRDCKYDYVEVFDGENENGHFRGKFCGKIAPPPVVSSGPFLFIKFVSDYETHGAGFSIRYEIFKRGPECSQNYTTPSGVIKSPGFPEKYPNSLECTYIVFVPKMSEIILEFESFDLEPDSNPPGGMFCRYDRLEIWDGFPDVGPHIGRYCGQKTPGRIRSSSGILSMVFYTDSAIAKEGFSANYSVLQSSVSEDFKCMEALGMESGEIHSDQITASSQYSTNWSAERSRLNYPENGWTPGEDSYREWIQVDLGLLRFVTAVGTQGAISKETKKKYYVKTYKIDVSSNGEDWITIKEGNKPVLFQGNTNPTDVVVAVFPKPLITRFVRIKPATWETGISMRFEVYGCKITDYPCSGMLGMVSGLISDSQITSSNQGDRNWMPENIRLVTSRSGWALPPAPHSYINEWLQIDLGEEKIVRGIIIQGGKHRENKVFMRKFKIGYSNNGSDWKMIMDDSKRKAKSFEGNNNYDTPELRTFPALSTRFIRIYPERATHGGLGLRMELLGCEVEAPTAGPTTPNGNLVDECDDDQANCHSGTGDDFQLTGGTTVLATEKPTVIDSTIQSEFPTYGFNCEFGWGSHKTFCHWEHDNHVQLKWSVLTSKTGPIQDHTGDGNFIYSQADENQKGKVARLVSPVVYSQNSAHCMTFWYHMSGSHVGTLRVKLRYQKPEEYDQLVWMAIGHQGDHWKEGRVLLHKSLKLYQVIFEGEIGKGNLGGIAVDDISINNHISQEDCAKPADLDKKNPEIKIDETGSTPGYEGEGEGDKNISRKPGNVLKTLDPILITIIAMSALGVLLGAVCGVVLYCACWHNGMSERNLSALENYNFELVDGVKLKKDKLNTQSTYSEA
NadD block: inhibitors of Staphylococcus aureus NadD. purified NadD enzyme, colorimetric absorbance read-out. inhibition, % at 20 µM. actives 0.78% (n = 360,000). AID 602399; in the data active = inhibition above about 26%
CRFBP-R2 block: antagonists of CRF-binding protein/CRF-R2 receptor complex. inhibition, % at 11.8 µM. AID 588475. HEK293 CRF-R2/CRF-BP, CRF-induced calcium fluorescence. actives 0.59% (n = 350,000);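 active = inhibition of the ligand-induced calcium signal above about 50% at the single tested concentration, limit read from the data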
The depositor's hits bear a star; i = inactive; ? = inconclusive; / = no result given; + = active, no number.

SMILES | FAS TE block | Myeloid diff MLP | CendR NRP1 mod | NadD block | CRFBP-R2 block
c1ccc2c(-c3cccc4nccn34)cncc2c1 | -9.9 | i | -16.5 | 0.6 | /
CCC(=O)OCc1c(C(F)(F)F)nn(C)c1Sc1ccc(Cl)cc1 | 20.8 | i | 5.1 | 1.5 | 6.4
Cc1ccc(-c2cc(-c3ccccc3)[nH]c(=S)c2C#N)cc1 | 8.4 | i | 1.7 | 17.3 | -9.0
N#Cc1c(N2CCCC(O)C2)nc(N)c2c(N)nc3c(c12)CC(=O)N3C12CC3CC(CC(C3)C1)C2 (stereo not drawn) | 37.2 | ? | -47.0 | 56.9* | -44.4
COc1ccc(/C=C(/NC(=O)c2ccccc2)C(=O)N2CCCCC2)cc1OC | -4.1 | i | 27.6* | -1.8 | 25.2
COc1ccc(S(=O)(=O)N(C)C)cc1NC(=O)CSC(C)C(=O)Nc1cc(C)on1 (stereo not drawn) | -6.8 | i | 9.9 | 4.4 | -9.4
COc1ccc(-c2cc(NC=O)c3ncc(-c4cccc(C(=O)NCCN(C)C)c4)n3c2)c(OC)c1 | 0.6 | + | -16.7 | -9.7 | /
COc1ccc(Cl)cc1C(=O)NNC(=S)NC(=O)c1ccc(F)c(F)c1 | 6.6 | i | 7.6 | -0.2 | 62.2*
Cc1csc2c(=O)sc(NC(=O)c3ccc(F)cc3)nc12 | -1.0 | i | 12.6 | 4.1 | 1.8
CCn1nc(C)cc1-c1nnc(Sc2ncc([N+](=O)[O-])s2)n1C | 6.3 | ? | 8.0 | -0.3 | 96.8*
Cn1c(=O)c2c(nc(CN3CCN(C(c4ccccc4)c4ccccc4)CC3)n2CCCO)n(C)c1=O | 1.0 | i | 3.1 | 0.7 | 3.5
O=C(CSc1nnc(NC(=O)C2CC2)s1)NCc1ccco1 | -10.6 | i | 2.2 | -0.9 | 17.8
OCCNc1ncnc2c1cnn2Cc1ccccc1 | -5.9 | i | -7.6 | -1.6 | 19.3
COc1cccc(NC(=O)CN(C)C(=O)CCNC(=O)c2ccccc2OC)c1 | -5.4 | + | -19.7 | -6.5 | 1.2
CCc1ccc(C(=O)COC(=O)C(CCSC)NC(=O)c2ccccc2)cc1 (stereo not drawn) | 14.3 | i | -7.8 | -3.6 | -4.0
O=C(NCCCn1ccnc1)c1nn2c(C(F)(F)F)cc(-c3ccc(Br)cc3)nc2c1Cl | -12.0 | ? | 29.7* | 20.9 | -35.2
COc1cc2[nH]c(=O)n(CCC(=O)NC3CCCC3)c(=O)c2cc1OC | 1.2 | i | -5.3 | -5.2 | 4.8
CCOC(=O)c1nnn(-c2nonc2N)c1CN(C)C1CCCCC1 | -1.3 | i | -9.4 | -2.0 | 60.1*
N#Cc1c(Cl)nsc1NC(=O)c1ccccc1 | -5.6 | i | -10.1 | -5.6 | 55.9*
CN(C)c1ncnc2c1ncn2C1CCCO1 (stereo not drawn) | -3.8 | i | 26.2* | 3.7 | 5.6
COc1ccc2oc(C(=O)OCC(=O)NC3CCS(=O)(=O)C3)c(C)c2c1 (stereo not drawn) | -6.0 | i | -10.1 | 0.2 | -2.3
Cc1cc(O)ccc1-c1ccc2nncn2c1 | -5.0 | i | -9.2 | 5.3 | /
COc1ccccc1C(=O)NCCC(=O)N1CCCC(C)C1 (stereo not drawn) | -7.2 | i | 15.7 | 4.3 | -2.6
CCN(CC)CCCNC(=O)C1c2ccccc2C(=O)N1Cc1ccc(C)cc1 (stereo not drawn) | -8.6 | i | 18.8* | -3.0 | -15.4
C[C@H](CCC(=O)O)[C@H]1CC[C@H]2[C@@H]3CC[C@@H]4C[C@H](O)CC[C@]4(C)[C@H]3C[C@H](O)[C@]12C | -2.1 | i | -13.3 | 2.4 | 14.0
COc1ccc(NCc2nnc(SCC(=O)NCc3ccccc3)n2-c2ccccc2OC)cc1 | -4.2 | i | 29.1* | -3.2 | 18.9
CCCOc1ccccc1C(=O)N1CCNC(=O)C1CC(=O)OC(C)C (stereo not drawn) | -1.4 | i | 7.4 | -3.8 | -1.0
CCC(C(=O)NCCN1CCOCC1)n1c2ccccc2c2nc(=O)cc(C)n21 (stereo not drawn) | -3.3 | i | 10.1 | -3.4 | 51.5*
CCOC(=O)N1CCN(C(=O)CSc2nnc(CNC(=O)c3ccccc3F)o2)CC1 | -5.1 | i | 8.8 | 1.4 | 56.9*
